Experimental data taken from PubChem BioAssay (Tox21).
Several values for one entry are separate records, joined by “and”; a condition that tells them apart may be missing. Equal values may be shown once. Records with an inconclusive call do not appear. A call without a number means that no potency is given here. Where a structure was tested more than once in an assay, its records may differ in their call. Activity calls are given as the source filed them. Unless noted, calls come from the whole dose curve; as a rule, active = well fitted curve in the direction sought with a large enough effect in the repeat runs; inconclusive = weak or mixed curves; inactive = no such curve, though single readings can be large; an effect the other way counts as inactive or inconclusive.

What was measured:
[1] = target: Thyrotropin-releasing hormone receptor (Homo sapiens) (UniProt P34981); experiment: qHTS assay to identify small molecule agonists of the thyrotropin-releasing hormone receptor (TRHR) signaling pathway (AID 1346891; calls by dose curve;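 note: HEK293 cells expressing TRHR with calcium dye readout; series mostly up to about 58 µM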)
Procedure, shortened: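 Kinetic fluorescence (3 min, 1 s intervals) reported intracellular calcium after compound transfer onto TRHR-Hek293 cells pre-loaded with dye for 2 h at 37 °C.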

[2] = Human pregnane X receptor (PXR) small molecule agonists, qHTS cell viability counter screen (AID 1346977); note: nearly all actives have a fitted effect of over 50% in size
Procedure, shortened: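 HepG2 cells stably carrying the PXR-Luc reporter are cultured with 5% charcoal-stripped FBS and treated with compounds for 24hr. CellTiter-Fluor is added at 23hr and fluorescence is read after 1hr.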

[3] = Caspase-3/7 induction in HepG2 cells by small molecules, qHTS assay (AID 1346978); note: nearly all actives have a fitted effect of over 15% in size
Procedure, shortened: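 Caspase-3/7 induction was measured by Caspase-Glo 3/7 luminescence (30 min, room temperature) after a 17 hr compound exposure of wild-type HepG2 cells seeded at 2,000 per well and pre-incubated 5 hr.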

[4] = Caspase-3/7 induction in CHO-K1 cells by small molecules, qHTS cell viability counter screen (AID 1346979); note: nearly all actives have a fitted effect of over 35% in size; note: potency is the fitted concentration of half-maximal effect
Procedure, shortened: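 Seeding: 1,500 CHO-K1 cells/well. Rest: 5hr, 37C. Treatment: compounds in DMSO, 16hr. Read: CellTiter-Fluor, 1hr, fluorescence.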

[5] = Caspase-3/7 induction in CHO-K1 cells by small molecules, qHTS assay (AID 1346980); note: nearly all actives have a fitted effect of over 15% in size
Procedure, shortened: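 Luminescent Caspase-Glo 3/7 read (30min, room temperature) quantified apoptosis induction. Cells were wild-type CHO-K1, treated with compound for 17hr at 37 C and 5% CO2.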

[6] = Caspase-3/7 induction in HepG2 cells by small molecules, qHTS cell viability counter screen (AID 1346981); note: series mostly up to about 92 µM; nearly all actives have a fitted effect of over 30% in size
Procedure, shortened: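 Fluorescence read-out of live-cell protease activity (CellTiter-Fluor) after 1 hr with reagent. This was measured in the same wells as the caspase-3/7 luminescence, on HepG2 cells exposed to DMSO-dissolved compounds for 16 hr at 37 C.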

[7] = target: Nuclear receptor subfamily 1 group I member 2 (Homo sapiens) (UniProt O75469); experiment: Human pregnane X receptor (PXR) small molecule agonists, qHTS assay (AID 1346982); note: nearly all actives have a fitted effect of over 35% in size; note: potency is the fitted concentration of half-maximal effect
Procedure, shortened: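 HepG2 PXR-Luc reporter line, 5% charcoal-stripped FBS; 5 hr pre-incubation, compound (DMSO) 24 hr at 37 C/5% CO2; ONE-Glo 30 min RT; luminescence read-out.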

[8] = target: Acetylcholinesterase (Homo sapiens) (UniProt P22303); experiment: Acetylcholinesterase (AChE) small molecule antagonists: colormetric cell-based qHTS assay (AID 1347395; calls by dose curve; note: nearly all actives have a fitted effect of over 30% in size)
Procedure, shortened: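 Quantitative HTS in attached SH-SY5Y cells: 30 min compound exposure, then 90 min with acetylthiocholine and DTNB at 37 C; colour from thiocholine reports AChE activity.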

[9] = target: Acetylcholinesterase (Homo sapiens) (UniProt P22303); experiment: Acetylcholinesterase (AChE) small molecule antagonists: enzyme-based qHTS assay (AID 1347397; calls by dose curve; note: nearly all actives have a fitted effect of over 55% in size); conditions: Potency: AChE enzyme activity inhibition
Procedure, shortened: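 Colorimetric DTNB readout of acetylthiocholine hydrolysis, 10 min at room temperature, after 30 min room-temperature exposure of 50 mU/mL recombinant human enzyme to compound; DMSO vehicle control.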

[10] = target: Acetylcholinesterase (Homo sapiens) (UniProt P22303); experiment: Acetylcholinesterase (AChE) small molecule antagonists: fluorescence cell-based qHTS assay (AID 1347398; calls by dose curve; note: nearly all actives have a fitted effect of over 50% in size); conditions: Potency: AChE activity
Procedure, shortened: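 Cellular AChE activity read as thiocholine from acetylthiocholine hydrolysis, detected by Thiolite Green fluorescence at 490/520 nm after 40 min at room temperature. Compounds were pre-incubated 30 min at 37 C on adherent SH-SY5Y cells.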

[11] = target: Acetylcholinesterase (Homo sapiens) (UniProt P22303); experiment: Acetylcholinesterase (AChE) small molecule antagonists: enzyme-based qHTS assay with human liver microsomes (AID 1347399; calls by dose curve; note: nearly all actives have a fitted effect of over 60% in size); conditions: Potency: qHTS inhibition
Procedure, shortened: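 Recombinant human AChE (50 mU/mL in the enzyme mix) and human liver microsomes (0.25 mg/mL final) were preincubated with compound and NADPH (0.25 mg/mL final) for 30 min at 37 C. Acetylthiocholine/DTNB was then added; thiocholine was read colorimetrically after 10 min at room temperature.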

[12] = target: Cytochrome P450 2C19 (Homo sapiens) (UniProt P33261); experiment: Cytochrome P450 Family 2 Subfamily C Member 19 (CYP2C19) small molecule antagonists: luciferase reporter qHTS assay (AID 1671197); note: nearly all actives have a fitted effect of over 65% in size; note: potency is the fitted concentration of half-maximal effect
Procedure, shortened: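 Quantitative high-throughput screen of the Tox21 library using CYP2C19 with proluciferin substrate. Reaction: NADPH regeneration, 37C, 1 h, after 10 min compound preincubation at room temperature. Readout: luminescence.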

[13] = target: Cytochrome P450 1A2 (Homo sapiens) (UniProt P05177); experiment: Cytochrome P450 Family 1 Subfamily A Member 2 (CYP1A2) small molecule antagonists: luciferase reporter qHTS assay (AID 1671199); note: nearly all actives have a fitted effect of over 50% in size; note: potency is the fitted concentration of half-maximal effect
Procedure, shortened: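 Luminescence readout (relative luminescence units) after luciferin detection reagent, 20 min RT. Preceded by 1 h room-temperature CYP1A2 reaction with NADPH regeneration solution following 10 min compound preincubation with enzyme and proluciferin substrate. Furafylline positive control.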

[14] = target: Voltage-gated inwardly rectifying potassium channel KCNH2 (Homo sapiens) (UniProt Q12809); experiment: Human Ether-a-go-go-Related Gene (hERG) channel small molecule antagonists: fluorescence cell-based qHTS assay (AID 1671200);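 note: hERG-expressing U2OS cells given a thallium stimulus after FluxOR II dye loading; series mostly up to about 77 µM; nearly all actives have a fitted effect of over 50% in size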
Procedure, shortened: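 First, 1000 cells per well are seeded and cultured overnight at 37 C. Next, FluxOR II dye is loaded for 1 h at room temperature, protected from light. After 10 more minutes, stimulus is added and fluorescence is read.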

[15] = target: Cytochrome P450 3A4 (Homo sapiens) (UniProt P08684); experiment: Cytochrome P450 Family 3 Subfamily A Member 4 (CYP3A4) small molecule antagonists: luciferase reporter qHTS assay (AID 1671201); note: nearly all actives have a fitted effect of over 50% in size; note: potency is the fitted concentration of half-maximal effect
Procedure, shortened: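 Enzyme and proluciferin substrate are mixed with test chemicals for 10 min, then NADPH regeneration system drives turnover for 1 h at room temperature. A detection reagent halts the reaction; luminescence after 20 min gives relative activity.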

[16] = target: Nuclear receptor subfamily 1 group I member 2 (Rattus norvegicus) (UniProt Q9R1A7); experiment: Rat pregnane X receptor (rPXR) activation by small molecules, qHTS assay (AID 1346983); conditions: rPXR luciferase reporter cells, One-Glo luminescence, 24 h; max activation: stronger effect = higher value; note: nearly all actives have a fitted effect of over 20% in size
Procedure, shortened: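 Luminescent readout (One-Glo luciferase, 30 min room temperature) followed 24 hr compound treatment at 37 C of rPXR cells plated 2,000 per well and preincubated 5hr; qHTS format with compounds delivered in DMSO.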

[17] = target: Nuclear receptor subfamily 1 group I member 2 (Homo sapiens) (UniProt O75469); experiment: CYP3A4 induction through human pregnane X receptor (PXR) by small molecules, qHTS assay (AID 1346984); note: nearly all actives have a fitted effect of over 40% in size
Procedure, shortened: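 HepG2-derived DPX-2 line carrying PXR plus a CYP3A4-promoter luciferase reporter; cells plated 5 hr, compound-exposed 24 hr at 37C. CYP3A4 activity probed with 3uM (final) Luciferin-IPA for 3hr, then luciferase read after One-Glo.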

[18] = target: Nuclear receptor subfamily 1 group I member 2 (Homo sapiens) (UniProt O75469); experiment: Human pregnane X receptor (PXR) activation by small molecules, qHTS assay (AID 1346985); note: nearly all actives have a fitted effect of over 40% in size
Procedure, shortened: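 DPX-2 cells (HepG2 co-transfected with a PXR response element and a CYP3A4-promoter luciferase construct) were seeded at 2,000 per well, rested 5 hr at 37C, then exposed to DMSO-dissolved compounds for 24 hr. Activation was read as luciferase luminescence.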

[19] = target: Cytochrome P450 2D6 (Homo sapiens) (UniProt P10635); experiment: Cytochrome P450 Family 2 Subfamily D Member 6 (CYP2D6) small molecule antagonists: luciferase reporter qHTS assay (AID 1671196)
Procedure, shortened: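 Luminogenic proluciferin substrate, CYP2D6 enzyme; 10 min RT preincubation with compound, NADPH regeneration system added, 1 h RT. Stop/detection reagent, 20 min RT, luminescence read (RLU). Signal proportional to CYP activity.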

[20] = target: Cytochrome P450 2C9 (Homo sapiens) (UniProt P11712); experiment: Cytochrome P450 Family 2 Subfamily C Member 9 (CYP2C9) small molecule antagonists: luciferase reporter qHTS assay (AID 1671198); note: nearly all actives have a fitted effect of over 50% in size; note: potency is the fitted concentration of half-maximal effect
Procedure, shortened: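 Enzyme-substrate mix preincubated with compound 10 min at room temperature; reaction started with NADPH regeneration solution, 1 h 37C. Luminescent luciferin product read after 20 min detection reagent.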

Sequence of Cytochrome P450 1A2 (Homo sapiens) (P05177 whole entry, looked up): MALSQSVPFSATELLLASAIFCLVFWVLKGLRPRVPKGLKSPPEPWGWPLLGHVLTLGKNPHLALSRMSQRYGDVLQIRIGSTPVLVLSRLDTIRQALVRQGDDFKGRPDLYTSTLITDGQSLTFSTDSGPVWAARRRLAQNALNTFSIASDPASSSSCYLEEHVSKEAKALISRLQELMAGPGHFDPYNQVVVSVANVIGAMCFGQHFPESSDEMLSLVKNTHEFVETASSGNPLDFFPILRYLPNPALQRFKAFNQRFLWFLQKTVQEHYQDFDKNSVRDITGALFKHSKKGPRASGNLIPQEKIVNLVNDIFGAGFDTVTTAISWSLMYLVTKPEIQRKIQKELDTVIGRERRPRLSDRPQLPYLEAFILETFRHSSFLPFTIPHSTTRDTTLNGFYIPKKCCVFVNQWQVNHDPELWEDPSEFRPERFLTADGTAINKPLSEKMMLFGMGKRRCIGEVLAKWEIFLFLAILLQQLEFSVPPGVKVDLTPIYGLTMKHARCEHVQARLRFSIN
Sequence of Cytochrome P450 2D6 (Homo sapiens) (P10635 whole entry, looked up): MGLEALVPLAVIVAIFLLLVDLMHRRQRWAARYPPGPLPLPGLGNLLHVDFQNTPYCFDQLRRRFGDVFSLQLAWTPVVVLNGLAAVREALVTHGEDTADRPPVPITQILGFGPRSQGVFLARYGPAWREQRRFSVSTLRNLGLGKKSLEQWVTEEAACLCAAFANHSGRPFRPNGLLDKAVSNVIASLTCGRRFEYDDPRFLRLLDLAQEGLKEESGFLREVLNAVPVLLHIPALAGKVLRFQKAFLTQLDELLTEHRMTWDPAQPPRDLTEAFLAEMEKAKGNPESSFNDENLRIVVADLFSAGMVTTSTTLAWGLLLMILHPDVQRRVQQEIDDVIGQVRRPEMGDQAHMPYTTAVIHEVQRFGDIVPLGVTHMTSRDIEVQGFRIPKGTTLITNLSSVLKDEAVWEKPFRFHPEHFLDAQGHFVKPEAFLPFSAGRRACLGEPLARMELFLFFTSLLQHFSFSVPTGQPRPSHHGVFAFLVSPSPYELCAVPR
Sequence of Cytochrome P450 2C19 (Homo sapiens) (P33261 whole entry, looked up): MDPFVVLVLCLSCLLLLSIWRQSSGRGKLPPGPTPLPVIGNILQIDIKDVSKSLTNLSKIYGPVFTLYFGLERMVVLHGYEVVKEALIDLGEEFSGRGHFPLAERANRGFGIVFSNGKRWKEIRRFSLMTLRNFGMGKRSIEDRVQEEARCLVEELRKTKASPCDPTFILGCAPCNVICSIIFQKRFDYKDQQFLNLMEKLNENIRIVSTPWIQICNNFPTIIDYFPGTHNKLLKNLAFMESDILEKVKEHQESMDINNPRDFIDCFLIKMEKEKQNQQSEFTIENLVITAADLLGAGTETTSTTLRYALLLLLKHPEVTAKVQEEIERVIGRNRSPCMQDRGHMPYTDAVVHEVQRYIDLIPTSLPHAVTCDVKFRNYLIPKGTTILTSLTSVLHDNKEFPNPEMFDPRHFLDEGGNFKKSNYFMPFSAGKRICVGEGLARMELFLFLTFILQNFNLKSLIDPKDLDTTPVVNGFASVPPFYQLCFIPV
Sequence of Nuclear receptor subfamily 1 group I member 2 (Homo sapiens) (O75469 whole entry, looked up): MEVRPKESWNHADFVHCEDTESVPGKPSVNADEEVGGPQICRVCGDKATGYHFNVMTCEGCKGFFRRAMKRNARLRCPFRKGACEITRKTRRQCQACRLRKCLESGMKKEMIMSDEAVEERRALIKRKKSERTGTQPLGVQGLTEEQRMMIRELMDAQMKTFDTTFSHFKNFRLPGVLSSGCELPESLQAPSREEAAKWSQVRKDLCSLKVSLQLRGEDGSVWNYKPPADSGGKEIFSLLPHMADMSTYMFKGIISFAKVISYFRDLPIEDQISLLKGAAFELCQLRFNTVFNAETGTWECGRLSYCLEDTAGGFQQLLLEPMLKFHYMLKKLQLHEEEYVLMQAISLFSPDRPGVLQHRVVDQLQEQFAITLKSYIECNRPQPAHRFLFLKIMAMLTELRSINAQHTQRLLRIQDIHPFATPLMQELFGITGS
Sequence of Voltage-gated inwardly rectifying potassium channel KCNH2 (Homo sapiens) (Q12809 whole entry, looked up): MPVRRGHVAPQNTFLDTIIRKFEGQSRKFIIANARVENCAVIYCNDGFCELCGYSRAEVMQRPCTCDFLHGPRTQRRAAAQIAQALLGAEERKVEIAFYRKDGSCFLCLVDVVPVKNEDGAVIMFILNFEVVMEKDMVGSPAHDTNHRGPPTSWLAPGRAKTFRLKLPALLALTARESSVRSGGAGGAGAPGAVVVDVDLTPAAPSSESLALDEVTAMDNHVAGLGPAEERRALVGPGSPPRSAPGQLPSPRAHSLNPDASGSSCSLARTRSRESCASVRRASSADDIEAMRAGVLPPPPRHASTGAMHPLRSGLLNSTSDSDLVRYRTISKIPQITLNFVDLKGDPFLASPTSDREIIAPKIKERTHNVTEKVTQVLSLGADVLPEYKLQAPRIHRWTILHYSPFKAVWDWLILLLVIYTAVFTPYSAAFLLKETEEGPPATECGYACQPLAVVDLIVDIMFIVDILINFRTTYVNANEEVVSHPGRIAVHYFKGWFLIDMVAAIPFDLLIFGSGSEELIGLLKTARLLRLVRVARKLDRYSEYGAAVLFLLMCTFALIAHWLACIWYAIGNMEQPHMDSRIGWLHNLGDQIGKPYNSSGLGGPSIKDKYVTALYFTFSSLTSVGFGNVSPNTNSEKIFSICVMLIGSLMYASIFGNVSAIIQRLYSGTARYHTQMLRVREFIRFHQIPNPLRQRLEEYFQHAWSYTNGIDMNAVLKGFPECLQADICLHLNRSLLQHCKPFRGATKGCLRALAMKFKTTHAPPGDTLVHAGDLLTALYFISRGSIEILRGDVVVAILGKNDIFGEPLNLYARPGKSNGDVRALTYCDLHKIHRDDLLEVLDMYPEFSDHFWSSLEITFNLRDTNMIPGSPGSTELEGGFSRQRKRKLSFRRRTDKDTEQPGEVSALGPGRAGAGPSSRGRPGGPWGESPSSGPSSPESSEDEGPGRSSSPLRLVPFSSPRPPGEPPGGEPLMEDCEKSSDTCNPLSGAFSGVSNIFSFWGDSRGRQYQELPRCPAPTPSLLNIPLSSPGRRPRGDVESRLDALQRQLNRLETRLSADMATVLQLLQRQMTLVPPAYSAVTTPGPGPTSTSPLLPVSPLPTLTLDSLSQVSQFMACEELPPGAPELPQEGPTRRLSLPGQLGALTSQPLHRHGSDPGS
Sequence of Nuclear receptor subfamily 1 group I member 2 (Rattus norvegicus) (Q9R1A7 whole entry, looked up): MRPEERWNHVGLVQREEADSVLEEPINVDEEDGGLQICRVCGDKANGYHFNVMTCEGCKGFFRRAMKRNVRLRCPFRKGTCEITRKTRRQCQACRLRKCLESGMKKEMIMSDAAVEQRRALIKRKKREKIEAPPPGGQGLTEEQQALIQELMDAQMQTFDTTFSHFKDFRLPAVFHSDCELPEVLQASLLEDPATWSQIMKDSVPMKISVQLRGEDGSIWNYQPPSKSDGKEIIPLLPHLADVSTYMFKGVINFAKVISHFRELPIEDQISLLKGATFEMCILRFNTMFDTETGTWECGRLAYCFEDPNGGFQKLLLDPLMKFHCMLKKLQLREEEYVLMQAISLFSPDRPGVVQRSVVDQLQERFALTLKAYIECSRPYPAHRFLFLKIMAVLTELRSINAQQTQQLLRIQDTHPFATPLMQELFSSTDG
Sequence of Acetylcholinesterase (Homo sapiens) (P22303 whole entry, looked up): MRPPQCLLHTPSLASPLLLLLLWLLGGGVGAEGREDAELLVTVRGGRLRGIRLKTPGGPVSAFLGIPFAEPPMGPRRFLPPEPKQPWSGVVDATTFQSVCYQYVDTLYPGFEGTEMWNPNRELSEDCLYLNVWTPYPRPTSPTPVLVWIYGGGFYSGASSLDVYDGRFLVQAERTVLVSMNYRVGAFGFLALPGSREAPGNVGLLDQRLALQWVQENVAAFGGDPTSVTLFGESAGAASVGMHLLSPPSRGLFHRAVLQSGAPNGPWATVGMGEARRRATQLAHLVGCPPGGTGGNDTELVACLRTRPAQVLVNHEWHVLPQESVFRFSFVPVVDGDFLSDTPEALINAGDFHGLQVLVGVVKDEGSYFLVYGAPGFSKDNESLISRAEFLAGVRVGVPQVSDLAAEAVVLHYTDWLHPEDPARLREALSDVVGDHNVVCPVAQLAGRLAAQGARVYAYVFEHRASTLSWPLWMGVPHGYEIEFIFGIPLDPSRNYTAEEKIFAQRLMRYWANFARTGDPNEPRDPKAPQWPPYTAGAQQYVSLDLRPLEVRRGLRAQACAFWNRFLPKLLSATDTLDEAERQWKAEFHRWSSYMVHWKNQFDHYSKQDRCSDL
Sequence of Cytochrome P450 2C9 (Homo sapiens) (P11712 whole entry, looked up): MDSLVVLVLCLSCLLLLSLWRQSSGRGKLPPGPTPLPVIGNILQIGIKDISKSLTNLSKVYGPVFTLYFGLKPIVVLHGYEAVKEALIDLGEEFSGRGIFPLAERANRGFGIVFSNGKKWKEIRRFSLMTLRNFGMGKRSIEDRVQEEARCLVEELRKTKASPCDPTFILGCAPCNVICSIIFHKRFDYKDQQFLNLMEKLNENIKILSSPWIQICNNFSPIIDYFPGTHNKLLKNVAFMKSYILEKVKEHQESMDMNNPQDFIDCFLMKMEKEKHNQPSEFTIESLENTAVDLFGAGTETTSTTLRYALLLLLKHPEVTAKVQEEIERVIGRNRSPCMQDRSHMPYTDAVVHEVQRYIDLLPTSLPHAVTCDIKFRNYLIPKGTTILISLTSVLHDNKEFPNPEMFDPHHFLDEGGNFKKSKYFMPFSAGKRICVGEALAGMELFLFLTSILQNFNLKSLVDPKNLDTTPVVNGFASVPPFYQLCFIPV

Row | Structure (SMILES) | outcome [1] | Potency [2] | outcome [3] | Potency [4] | outcome [5] | Potency [6] | Potency [7] | Potency [8] | Potency [9] | Potency [10] | Potency [11] | Potency [12] | Potency [13] | Potency [14] | Potency [15] | max activation [16] | Potency [17] | Potency [18] | Potency [19] | Potency [20]
1 | CNc1cnn(-c2cccc(C(F)(F)F)c2)c(=O)c1Cl | inactive | inactive | inactive | inactive | inactive | inactive | 46.8 µM (active) and 34.4 µM (active) | inactive | inactive | inactive | inactive | 6.85 µM (active) and 31.7 µM (active) | 5.44 µM (active) and 10 µM (active) | inactive | 34.3 µM (active) | – | – | – | – | –
2 | Oc1c(Br)cc(Br)cc1Br | inactive | inactive | inactive | inactive | inactive | inactive | 68.7 µM (active) and 61.1 µM (active) and inactive | inactive | inactive | inactive | inactive | inactive | 35.7 µM (active) and 63.3 µM (active) and inactive | inactive | inactive | -2.81% (inactive) | inactive | inactive | inactive | 63.4 µM (active) and 39.9 µM (active) and inactive
3 | O=P1(NCCCl)OCCCN1CCCl (configuration not stated) | inactive | inactive | inactive | inactive | inactive | inactive | – | – | – | – | – | – | – | inactive | – | – | – | – | – | –
4 | Cc1cc(O)ccc1Cl | inactive | – | inactive | inactive | inactive | inactive | – | inactive | inactive | inactive | inactive | 25.6 µM (active) and inactive | 36.2 µM (active) and 44.8 µM (active) and 17.4 µM (active) | inactive | inactive | -2.1% (inactive) | inactive | inactive | – | –
5 | O=[N+]([O-])c1ccc(Cl)cc1 | inactive | inactive | inactive | 48.2 µM (active) and inactive | inactive | inactive | inactive | inactive | inactive | inactive | inactive | inactive | inactive | inactive | inactive | – | – | – | inactive | inactive
6 | O=S(=O)(O)OOS(=O)(=O)O | inactive | inactive | inactive | inactive | inactive | inactive | – | inactive | inactive | inactive | inactive | inactive | 31.6 µM (active) and inactive | inactive | inactive | – | – | – | inactive | –
7 | C[C@]12CC[C@H](O)CC1=CC[C@@H]1[C@@H]2CC[C@]2(C)C(=O)CC[C@@H]12 | – | inactive | inactive | inactive | inactive | inactive | 54.5 µM (active) and 48.6 µM (active) and inactive | inactive | inactive | inactive | inactive | 79.7 µM (active) and 71 µM (active) and inactive | inactive | – | inactive | -3.38% (inactive) | inactive | inactive | inactive | –
